Source: PubChem
This is a sample that favours compounds with a hit; in the whole collection about 21% have one here.
MRP resist rev – compounds reversing MRP-mediated drug resistance; 0.04% of 85,000 active; differential viability (reversal), % at 10 µM; AID 602; H69AR cells + 2 uM doxorubicin, CellTiter-Glo, 72 h;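 active = viability drop by adding the cancer drug above about 55%, with treated viability meeting a 40% cutoff, limit read from the data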;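 also: larger differential means the compound sensitizes cells more to doxorubicin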
CYP2C19 inh – blocks human cytochrome P450 2C19. P33261. CYP2C19 Supersomes, luciferin-H EGE luminescence, 30 min. inhibition, % at 5 µM. 21% of 96,000 active. AID 778;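 active = CYP2C19 inhibition above a set limit at 5 µM in the primary screen, cut at about 50% in these data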
CYP2C9 activ – activators of human CYP2C9; activation factor at 5 µM; recombinant CYP2C9, luciferin-H conversion, luminescence; active compounds read high; factor 1 = untreated enzyme, 0 = blocked; P11712; 1.4% of 96,000 active; AID 1024;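 active = activation factor of 2 or more for CYP2C9 at a 5 µM dose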
Target sequence (P11712 whole entry, looked up): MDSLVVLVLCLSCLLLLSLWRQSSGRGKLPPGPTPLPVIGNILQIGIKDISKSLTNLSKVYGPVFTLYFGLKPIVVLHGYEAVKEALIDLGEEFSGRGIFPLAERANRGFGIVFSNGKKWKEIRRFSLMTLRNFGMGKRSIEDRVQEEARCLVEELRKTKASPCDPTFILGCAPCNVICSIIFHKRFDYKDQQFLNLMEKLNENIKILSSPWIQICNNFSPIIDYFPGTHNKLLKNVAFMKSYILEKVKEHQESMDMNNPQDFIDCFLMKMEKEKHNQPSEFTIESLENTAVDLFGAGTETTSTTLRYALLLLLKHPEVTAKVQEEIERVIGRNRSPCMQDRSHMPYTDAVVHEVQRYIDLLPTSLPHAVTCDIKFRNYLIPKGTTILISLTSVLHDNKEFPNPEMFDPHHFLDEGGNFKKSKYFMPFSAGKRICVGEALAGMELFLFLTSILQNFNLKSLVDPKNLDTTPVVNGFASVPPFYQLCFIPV
MRP-1 activ – activators of MRP-1; H69AR cells + doxorubicin, viability rescue, CellTiter-Glo; viability increase, % at 10 µM; 0.61% of 140,000 active; AID 799;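 active = viability gain under doxorubicin at or above a set limit, the compound median plus 3 SD, cut at about 4.7% in these data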;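 also: MRP-1 overexpressing cells given doxorubicin 25 µM after compound pretreatment; 18-22 h compound pretreatment then 72 h with doxorubicin before readout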
CYP2C19 act – activators of human cytochrome P450 2C19; P33261; activation factor at 5 µM; recombinant CYP2C19, luciferin-H EGE luminescence; active compounds read high; 0 = fully inhibited enzyme, 1 = untreated enzyme; 96,000 tested, under 10 active;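 active = activation factor of at least 2 at 5 µM in the primary screen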
CYP2C9 inh – human CYP2C9 inhibition. P11712. CYP2C9 Supersomes, luciferin-H conversion, luminescence. inhibition, % at 5 µM. 20% of 96,000 active;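 active = blocking of liver enzyme CYP2C9 beyond about 50% at 5 µM, limit read from the data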
Each line names hits and unclear results; the compound was inactive in the other large screens.

CCN(CC)c1nc2c(s1)C(=O)CC(C)(C)C2	none
CCC(=O)Nc1cccc(NC(=O)COc2ccc(OC)cc2)c1	none
CC1(C)C2CCC13CS(=O)(=O)N[C@@H]3C2 (stereo partly specified)	none
CC1CCCCC1NC(=O)COn1nnc2ccc(Cl)cc21 (stereo unspecified)	CYP2C19 inh 98
O=C(CSc1ncnc2c1oc1ccccc12)Nc1cccc(F)c1	CYP2C19 inh 60.5, CYP2C9 inh 76.1
N#CC1=C(N)N(c2ccccc2C#N)C2=C(C(=O)CCC2)C1c1ccsc1 (stereo unspecified)	CYP2C9 inh 62
Cc1ccc2nc(-c3ccccc3)cc(C(=O)N3CCc4ccccc4C3)c2c1	none (no result: MRP resist rev)
Cc1c(Cl)cccc1-c1ccc(/C=N/n2cnnc2)o1	CYP2C19 inh 88, CYP2C9 inh 71
N#C/C(=C(/O)COC(=O)c1ccc(Cl)c(S(=O)(=O)N2CCOCC2)c1)c1nc2ccccc2[nH]1	none (no result: MRP resist rev, CYP2C19 inh, CYP2C9 activ, CYP2C19 act, CYP2C9 inh)
CC(CCc1ccco1)NC(=O)CSc1cc(=O)n(C)c2ccccc12 (stereo unspecified)	none
O=C(N1CCN(Cc2ccccc2)CC1)C12CC3CC(CC(C3)C1)C2	CYP2C19 inh 98.6, CYP2C9 inh 72.5
O=C(Nc1c(C(=O)NCc2ccco2)cnn1-c1ccccc1)c1cccc(F)c1	CYP2C19 inh 67, CYP2C9 inh 87
CCC(C)(C)C1CCC2(CC1)NC(CO)(CO)CO2 (stereo unspecified)	none (no result: CYP2C19 inh, CYP2C9 activ, CYP2C19 act, CYP2C9 inh)
COC(=O)C1=C(N)Oc2cc(C)n(C)c(=O)c2C1c1ccc(Cl)c(Cl)c1 (stereo unspecified)	none
COC(=O)C1CCN(C(=O)c2ccccc2Oc2ccccc2)CC1	CYP2C19 inh 78.7, CYP2C9 inh 55.2
Cc1c(NC(=S)NC(=O)C(C)(C)C)cccc1[N+](=O)[O-]	none (no result: MRP resist rev, CYP2C19 inh, CYP2C9 activ, CYP2C19 act, CYP2C9 inh)
COc1ccc(CCNC(=O)C2CCN(S(=O)(=O)N3CCCCC3)CC2)cc1OC	none
CC(C)[C@H](N)c1nnc(SCc2ccc(Cl)cc2)o1	CYP2C19 inh 96
COC(=O)c1ccc(C2NC(=S)N(c3ccccc3)C(C)=C2C(=O)Nc2ccccc2OC)cc1 (stereo unspecified)	CYP2C19 inh 80, CYP2C9 inh 81 (no result: MRP resist rev)
Cc1csc(SCC(=O)Nc2nc3ccccc3s2)n1	CYP2C19 inh 92, CYP2C9 inh 94
Cc1ccc(C)c(NCCC#N)c1	none (no result: MRP resist rev, CYP2C19 inh, CYP2C9 activ, CYP2C19 act, CYP2C9 inh)
CCCCC(=O)Nc1ccccc1C(=O)N1CCOCC1	none (no result: CYP2C19 inh, CYP2C9 activ, CYP2C19 act, CYP2C9 inh)
O=C(COC(=O)c1ccccc1)c1ccc(Br)cc1	CYP2C19 inh 56 (no result: MRP resist rev)
CCOC(=O)c1c(/N=C/N(C)C)sc(/C=N/Nc2ccccc2)c1-c1ccc(Cl)cc1	none (no result: MRP resist rev, CYP2C19 inh, CYP2C9 activ, CYP2C19 act, CYP2C9 inh)
Cn1ncc(N=Cc2ccccc2)c1C(=O)Nc1cccc(Cl)c1	CYP2C9 inh 56
CC1(c2cc(C(F)(F)F)n3nc(C(=O)O)cc3n2)CC1	none (no result: CYP2C19 inh, CYP2C9 activ, CYP2C19 act, CYP2C9 inh)
CN(C)c1ccc(C(=O)C(O)c2ccc(C(C)(C)C)cc2)cc1 (stereo unspecified)	none
CC(C)(C)CC(=O)N1CCC(c2nc3c(nnn3Cc3c(F)cccc3Cl)c(=O)[nH]2)CC1	CYP2C19 inh 52, CYP2C9 inh 82
CCn1c(COc2ccc(Cl)cc2)nnc1SCc1nc2ccccc2[nH]1	MRP-1 activ 6.8
Cc1ccc(Oc2ccc(Cl)cc2NC(=O)c2ccc(F)cc2F)cc1	none (no result: MRP resist rev, CYP2C19 inh, CYP2C9 activ, CYP2C19 act, CYP2C9 inh)
O=C(N/C=N/OCc1cccc(C(F)(F)F)c1)N1OC[C@@H]2COc3ccc4ccccc4c3[C@@H]21	none
Cc1nc2ncnn2c(Nc2ccc3c(c2)OCO3)c1Cc1ccccc1	CYP2C19 inh 72
Cc1ccc2cc(CCNC(=O)c3ccc(C)c([N+](=O)[O-])c3)c(=O)[nH]c2c1	none (no result: MRP resist rev, CYP2C19 inh, CYP2C9 activ, CYP2C19 act, CYP2C9 inh)
CC1=CC(C)(C)N2C(=O)C3(C(C#N)=C(N)Oc4cc(O)ccc43)c3cccc1c32 (stereo unspecified)	CYP2C9 inh 51.0
CC(C)CN1C(=O)NC(NS(=O)(=O)c2ccc(N)cc2)(C(F)(F)F)C1=O (stereo unspecified)	none (no result: MRP resist rev, CYP2C19 inh, CYP2C9 activ, CYP2C19 act, CYP2C9 inh)
CCOC(=O)c1ccc(NC(=O)NC(C)C2CCCO2)cc1 (stereo unspecified)	none
CCCCNC(=O)c1cn(C)c2ccc(S(=O)(=O)N3CCOCC3)cc2c1=O	none (no result: CYP2C19 inh, CYP2C9 activ, MRP-1 activ, CYP2C19 act, CYP2C9 inh)
CN(CC(=O)N1CCCc2c1c(=O)oc1ccc(O)cc21)Cc1ccccc1	CYP2C19 inh 96, CYP2C9 inh 67
COc1cccc(C2C(C#N)=C(N)OC3=C2C(=O)CC(c2ccco2)C3)c1OCc1ccc(F)cc1 (stereo unspecified)	CYP2C19 inh 80, CYP2C9 inh 89
O=C(NCc1ccco1)C1(c2ccccc2)CCCC1	CYP2C19 inh 57
CCN=C1SC(CC(=O)Nc2ccc(C(F)(F)F)cc2)C(=O)N1CC (stereo unspecified)	CYP2C19 inh 65
CCC(c1nnc(SCC(=O)NCCc2ccc(Cl)cc2Cl)o1)N(C)C (stereo unspecified)	CYP2C19 inh 79, CYP2C9 inh 58
O=C1CCCC2=C1C(Cc1ccccc1)C1=C(CCCC1=O)O2	CYP2C19 inh 82
Cc1cc2c(cc1C)CSC(c1c(O)ccc3ccccc13)SC2	CYP2C19 inh 80.8, CYP2C9 inh 98.8
O=C1COc2ccc(C(=O)c3ccccc3C(=O)NCc3ccco3)cc2N1	CYP2C19 inh 66.6
COc1ccc(CCNS(=O)(=O)c2ccc(OC)cc2)cc1	CYP2C19 inh 65.4, CYP2C9 inh 56.9
Nc1c(-c2ccc(Cl)cc2)cnc2ncnn12	none (no result: MRP resist rev)
N#Cc1c(NC(=O)CSc2nnc(-c3ccccc3O)n2-c2ccccc2)sc2c1CCCC2	CYP2C19 inh 74, CYP2C9 inh 67
CN(CCOc1ccc(-c2ccn(S(=O)(=O)c3ccc(Cl)cc3)n2)cc1)c1ccccn1	none (no result: MRP resist rev)
O=C(Nc1cnc2ccccc2c1)c1ccncc1	CYP2C19 inh 86, CYP2C9 inh 70
CCCCC(C(=O)O)C(C)CC(=O)Nc1cccc(C(=O)O)c1 (stereo unspecified)	none
COC(=O)COc1ccc(S(=O)(=O)NCc2ccco2)cc1Cl	CYP2C19 inh 58
Cc1ccc(-c2noc(CCC(=O)N(C)c3ccccc3C)n2)cc1	CYP2C19 inh 82, CYP2C9 inh 94
COC(=O)c1cc(C(=O)OC)n(Cc2ccc(F)cc2)n1	CYP2C19 inh 74.2
COc1ccc(Cl)cc1C(=O)Nn1c(C)nc2ccccc2c1=O	CYP2C19 inh 57, CYP2C9 inh 52
O=C1CC(c2ccc(Cl)cc2)n2nc(N3C(=O)c4ccccc4C3=O)nc2N1 (stereo unspecified)	none
CC1(C)CC(=O)C2=C(C1)N(c1ccccc1)C(N)=C(C#N)C2c1cccnc1 (stereo unspecified)	CYP2C9 inh 50
C[C@H](N)c1nnc(SCc2ccc(Cl)cc2Cl)o1	CYP2C19 inh 100, CYP2C9 inh 82
CN(C)CCNC(=O)COc1cccc(Cl)c1	CYP2C19 inh 72.3, CYP2C9 inh 56.3
COc1ccc(-c2cc3nc(C)cc(C)n3n2)c(OC)c1	none (no result: CYP2C19 inh, CYP2C9 activ, MRP-1 activ, CYP2C19 act, CYP2C9 inh)
COc1ccc(CNS(=O)(=O)c2ccc(S(=O)(=O)N3CCCCC3)cc2)cc1	none (no result: MRP-1 activ)
CCn1c(C)cc2c(c1=O)C(c1ccccc1)C(C(=O)OC)=C(N)O2 (stereo unspecified)	none (no result: MRP resist rev)
Cc1ccc(S(=O)(=O)N2CCN(C(=O)CSc3nc4ccccc4c(=O)[nH]3)CC2)c(C)c1	none
